Laboratory results published in PubChem BioAssay (NCATS).
Values joined by “and” are separate entries in the source; they are usually repeats but may differ in a detail not shown here. Equal values may be shown once. Inconclusive results are not listed. Active and inactive are the calls of the source. Unless noted, calls follow the shape of the dose curve; as a rule, active = well fitted curve in the direction sought with a large enough effect; inconclusive = small, poorly fitted or top-dose-only effect, or another doubt; inactive = no such curve, though single readings can be large; an effect the other way counts as inactive or inconclusive.

Columns and labels:
[1] = qHTS Assay for Lipid Storage Modulators (AID 1519; calls by dose curve); conditions: Drosophila S3 cells, BODIPY lipid droplet/cell ratio, laser cytometry, cells loaded with oleic acid
Method in brief: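 Cells seeded at 5,000 per well were treated with compounds over a concentration series and loaded with oleic acid (400 uM, as added). Lipid droplet fluorescence (488 nm excitation, 500-530 nm channel) was read by laser-scanning cytometry and normalized to 20 uM Triacsin C.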

[2] = biological target: ATP-dependent 6-phosphofructokinase (Trypanosoma brucei brucei) (UniProt O15648); assay: qHTS Assay to Find Inhibitors of T. brucei phosphofructokinase: hit validation (AID 492961);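 also: luminescence reports ADP formed as PFK phosphorylates fructose-6-phosphate with ATP; % is scaled to controls: 0 for no effect and ±100 for the full control effect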; conditions: T. brucei PFK, ADP-Glo luminescence; series mostly up to 51.4 µM
Chain of ATP-dependent 6-phosphofructokinase (Trypanosoma brucei brucei) (O15648 whole entry, looked up): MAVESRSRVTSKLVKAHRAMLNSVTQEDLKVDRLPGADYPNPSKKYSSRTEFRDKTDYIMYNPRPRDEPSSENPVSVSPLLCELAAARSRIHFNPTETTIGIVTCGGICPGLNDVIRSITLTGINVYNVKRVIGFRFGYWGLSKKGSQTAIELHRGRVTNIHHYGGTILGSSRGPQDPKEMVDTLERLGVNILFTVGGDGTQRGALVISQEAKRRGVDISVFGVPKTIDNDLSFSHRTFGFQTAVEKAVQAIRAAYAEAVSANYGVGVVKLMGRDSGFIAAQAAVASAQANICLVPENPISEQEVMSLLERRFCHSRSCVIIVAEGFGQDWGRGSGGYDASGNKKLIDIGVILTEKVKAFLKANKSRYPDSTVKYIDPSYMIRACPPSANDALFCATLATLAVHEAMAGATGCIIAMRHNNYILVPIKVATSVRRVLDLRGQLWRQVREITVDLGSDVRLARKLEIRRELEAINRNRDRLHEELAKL
Method in brief: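 ADP-Glo luminescence read-out of ADP formed by 1.25 nM PFK from 0.1 mM ATP and 0.5 mM F6P (TEA pH 8.0, 45 min, RT). Compounds titrated; activity normalized to no-enzyme and full-enzyme controls.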

[3] = biological target: Ubiquitin carboxyl-terminal hydrolase 1 (Homo sapiens) (UniProt O94782); assay: Inhibitors of USP1/UAF1: Pilot qHTS (AID 504865); conditions: purified USP1/UAF1, Ub-rhodamine cleavage fluorescence; series mostly up to 114 µM; also: nearly all actives have a fitted effect of over 35% in size; also: potency is read from the fitted curve at half-maximal effect
Chain of Ubiquitin carboxyl-terminal hydrolase 1 (Homo sapiens) (O94782 whole entry, looked up): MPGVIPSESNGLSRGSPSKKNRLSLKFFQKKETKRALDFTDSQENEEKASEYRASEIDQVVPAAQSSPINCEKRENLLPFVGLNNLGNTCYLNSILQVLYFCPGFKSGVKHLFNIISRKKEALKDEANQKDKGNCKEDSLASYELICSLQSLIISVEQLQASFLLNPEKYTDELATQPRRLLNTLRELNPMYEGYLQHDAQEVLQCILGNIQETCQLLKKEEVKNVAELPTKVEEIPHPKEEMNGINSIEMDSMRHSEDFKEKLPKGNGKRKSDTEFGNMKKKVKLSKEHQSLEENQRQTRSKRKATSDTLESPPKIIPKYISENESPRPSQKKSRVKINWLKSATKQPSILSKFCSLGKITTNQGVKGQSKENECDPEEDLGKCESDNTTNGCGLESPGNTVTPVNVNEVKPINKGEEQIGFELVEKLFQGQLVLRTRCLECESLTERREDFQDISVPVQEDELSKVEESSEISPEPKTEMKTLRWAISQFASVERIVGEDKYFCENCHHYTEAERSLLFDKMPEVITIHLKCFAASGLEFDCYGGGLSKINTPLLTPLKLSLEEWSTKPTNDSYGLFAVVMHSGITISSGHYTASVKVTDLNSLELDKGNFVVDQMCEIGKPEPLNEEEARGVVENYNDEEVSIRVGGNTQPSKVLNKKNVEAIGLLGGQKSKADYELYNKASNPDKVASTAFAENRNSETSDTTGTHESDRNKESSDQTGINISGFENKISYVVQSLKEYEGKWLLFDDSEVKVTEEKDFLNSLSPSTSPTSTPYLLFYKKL
Method in brief: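 USP1/UAF1 complex at 1 nM preincubated 15 min at room temperature with compound, then Ub-Rho substrate added at 150 nM final. Fluorescence (480/540 nm) read kinetically in 50 mM HEPES pH 7.8, 0.5 mM EDTA, 1 mM TCEP, 0.1 mg/ml BSA, 0.01% Tween-20.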

[4] = biological target: Luciferin 4-monooxygenase (Photinus pyralis) (UniProt P08659); assay: Biochemical firefly luciferase enzyme assay for NPC (AID 624030);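 also: purified P. pyralis luciferase at 10 nM with luciferin and ATP substrate; 0% = DMSO and -100% = full luciferase inhibition by PTC124 control; nearly all actives have a fitted effect of over 70% in size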; conditions: purified P. pyralis luciferase, luminescence, 5 min; series mostly up to 58.6 µM
Chain of Luciferin 4-monooxygenase (Photinus pyralis) (P08659 whole entry, looked up): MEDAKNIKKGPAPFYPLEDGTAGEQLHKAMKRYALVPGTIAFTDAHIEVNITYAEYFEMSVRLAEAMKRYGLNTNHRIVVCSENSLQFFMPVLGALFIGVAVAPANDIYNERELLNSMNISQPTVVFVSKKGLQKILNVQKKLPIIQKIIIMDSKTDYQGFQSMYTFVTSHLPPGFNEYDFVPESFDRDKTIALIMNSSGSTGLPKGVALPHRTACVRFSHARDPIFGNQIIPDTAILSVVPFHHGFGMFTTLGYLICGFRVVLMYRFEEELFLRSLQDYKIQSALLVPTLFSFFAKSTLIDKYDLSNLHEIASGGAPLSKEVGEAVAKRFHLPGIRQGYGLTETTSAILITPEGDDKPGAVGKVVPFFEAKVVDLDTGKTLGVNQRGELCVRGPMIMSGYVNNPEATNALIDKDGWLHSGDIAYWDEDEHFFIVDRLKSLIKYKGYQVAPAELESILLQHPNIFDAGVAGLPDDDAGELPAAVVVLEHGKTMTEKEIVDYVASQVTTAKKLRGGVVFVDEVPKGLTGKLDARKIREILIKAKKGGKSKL
Method in brief: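 Direct inhibition of firefly luciferase enzyme (10 nM final, 50 mM Tris Acetate) assessed by luminescence within 5 minutes. Percent activity scaled between DMSO and PTC124 positive control, with concentration-effect curves classified by fit quality and response.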

[5] = qHTS profiling for inhibitors of Plasmodium falciparum proliferation (AID 504749);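 also: 0% = DMSO vehicle and full inhibition = artemisinin control; nearly all actives have a fitted effect of over 60% in size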; conditions: P. falciparum in erythrocytes, SYBR Green DNA, 72 h
Method in brief: (§1)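 In a 72 h erythrocytic culture (37 C, humidified, 5% CO2) at 2.5% hematocrit and 0.3% starting parasitemia, compounds were tested; SYBR Green I in detergent lysis buffer stained parasite DNA overnight.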

C2A = assay: as above; conditions: P. falciparum in erythrocytes, SYBR Green DNA, 72 h; series mostly up to 28.7 µM
Method in brief: as §1

CP185 = assay: as above; conditions: P. falciparum in erythrocytes, SYBR Green DNA, 72 h; series mostly up to 28.7 µM
Method in brief: as §1

FAB9 = assay: as above; conditions: P. falciparum in erythrocytes, SYBR Green DNA, 72 h; series mostly up to 28.7 µM
Method in brief: as §1

[6] = biological target: Lysosomal acid glucosylceramidase (Homo sapiens) (UniProt P04062); assay: Glucocerebrosidase-p2 (AID 348; in the data active = potency below about 10 µM; also: potency is read from the fitted curve at half-maximal effect); conditions: purified GBA, blue fluorogenic substrate, 40 min
Chain of Lysosomal acid glucosylceramidase (Homo sapiens) (P04062 whole entry, looked up): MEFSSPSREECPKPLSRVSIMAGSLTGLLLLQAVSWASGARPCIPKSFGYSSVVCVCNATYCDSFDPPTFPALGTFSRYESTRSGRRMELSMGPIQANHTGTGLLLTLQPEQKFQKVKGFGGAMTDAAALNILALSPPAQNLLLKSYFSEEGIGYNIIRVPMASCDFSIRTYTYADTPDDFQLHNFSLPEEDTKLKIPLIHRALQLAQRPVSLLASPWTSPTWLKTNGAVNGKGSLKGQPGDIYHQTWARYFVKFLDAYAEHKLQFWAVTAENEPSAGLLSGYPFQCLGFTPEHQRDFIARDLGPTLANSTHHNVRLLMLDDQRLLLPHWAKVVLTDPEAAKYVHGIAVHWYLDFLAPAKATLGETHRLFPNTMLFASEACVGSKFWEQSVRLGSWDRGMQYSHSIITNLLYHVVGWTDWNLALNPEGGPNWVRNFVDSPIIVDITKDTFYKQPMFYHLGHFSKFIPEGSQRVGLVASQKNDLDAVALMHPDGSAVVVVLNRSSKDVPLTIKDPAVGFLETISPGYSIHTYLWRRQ
Method in brief: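 Normal human glucocerebrosidase (0.2 nM) with blue fluorogenic substrate (80 uM final) in citrate/phosphate pH 5.9 with 10mM sodium taurocholate, 0.01% tween-20; 40 min RT, NaOH/glycine stop; fluorescence Ex 365/Em 440; AC50 from a titration from 0.6 nM upwards.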

[7] = AP1 Signaling Pathway (AID 357; active = well fitted curve in either direction with a large enough effect, not every such curve was filed as active;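 also: ME-180 reporter cells stimulated with EGF at its EC50 level; % is scaled to controls: 0 for no effect and ±100 for the full control effect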); conditions: ME-180 AP-1-bla reporter, EGF-induced, beta-lactamase ratio, 5 h; series mostly up to 17.2 µM
Method in brief: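 Modulation of EGF-driven AP-1 transcription was assessed with a beta-lactamase reporter in ME-180 cells. Compound and EC50 EGF were co-incubated 5 hours at 37 °C before 2.5-hour CCF4 loading at room temperature and dual-emission reading.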

[8] = biological target: Cytochrome P450 1A2 (Homo sapiens) (UniProt P05177); assay: p450-cyp1a2 (AID 410; calls by dose curve; also: potency is read from the fitted curve at half-maximal effect;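 as to activity change, negative = inhibition: -100% = full effect of reference inhibitor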); conditions: recombinant CYP1A2, luciferin-ME demethylation, luminescence; series mostly up to 25.6 µM
Chain of Cytochrome P450 1A2 (Homo sapiens) (P05177 whole entry, looked up): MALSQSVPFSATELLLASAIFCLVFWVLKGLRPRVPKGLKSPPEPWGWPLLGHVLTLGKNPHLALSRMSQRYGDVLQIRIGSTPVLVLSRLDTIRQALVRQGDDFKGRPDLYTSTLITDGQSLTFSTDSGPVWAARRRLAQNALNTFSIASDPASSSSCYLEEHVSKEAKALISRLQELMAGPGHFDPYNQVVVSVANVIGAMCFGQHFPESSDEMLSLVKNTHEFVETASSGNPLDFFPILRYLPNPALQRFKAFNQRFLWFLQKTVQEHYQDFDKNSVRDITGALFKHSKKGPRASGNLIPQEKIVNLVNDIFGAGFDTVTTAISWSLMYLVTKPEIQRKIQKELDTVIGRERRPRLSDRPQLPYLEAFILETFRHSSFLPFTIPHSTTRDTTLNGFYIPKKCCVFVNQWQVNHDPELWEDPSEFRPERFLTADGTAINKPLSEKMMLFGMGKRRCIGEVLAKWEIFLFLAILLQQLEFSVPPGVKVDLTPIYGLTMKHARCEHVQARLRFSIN
Method in brief: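 20nM CYP1A2, 100uM Luciferin-ME (=Km), 100mM KPO4; cpd 10 min RT; +NADPH regen, 60 min RT; stop/detect 20 min; luminescence. Normalized to furafylline 57 uM = full inhibition.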

[9] = NFAT Signaling Pathway (AID 444; active = well fitted curve in either direction with a large enough effect, not every such curve was filed as active;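 also: carbachol stimulus at about its EC50 of 1 µM final; % is scaled to controls: 0 for no effect and ±100 for the full control effect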); conditions: Jurkat NFAT-bla M1, carbachol, beta-lactamase ratio, 5 h
Method in brief: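 Read-out: CCF4 FRET ratio (460 nm/530 nm) after 1 h RT dye loading, used for %activity and AC50 from titration series. Cells: Jurkat NFAT-β-lactamase/M1 line, treated with compound plus 1 uM carbachol for 5 h, 37 °C.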

[10] = Stat Signaling Pathway (AID 446; active = well fitted curve in either direction with a large enough effect, not every such curve was filed as active;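 also: ME-180 cervical cancer cells given 40 pM IL-6 alongside compound; SIE-controlled beta-lactamase reporter measured as 460/530 nm FRET emission ratio; % is scaled to controls: 0 for no effect and ±100 for the full control effect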); conditions: ME-180 (cervical carcinoma) SIE beta-lactamase reporter, IL-6 stimulated, 5 h; series mostly up to 17.2 µM
Method in brief: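 Overnight-plated ME-180 cells bearing a STAT Inducible Element beta-lactamase reporter; 5 h co-exposure to compound and 40 pM IL-6; values normalized to 300 pM IL-6 and 125 nM JAK inhibitor controls.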

[11] = biological target: Glucocorticoid receptor (Homo sapiens) (UniProt P04150); assay: GR-GFP Redistribution (AID 450;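 active = compounds whose dose series gives a full or clear partial fitted curve of increased nuclear translocation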; also: potency is read from the fitted curve at half-maximal effect); conditions: U2OS GR-GFP nuclear translocation, laser cytometry, 2 h
Chain of Glucocorticoid receptor (Homo sapiens) (P04150 whole entry, looked up, the tested form may be a part): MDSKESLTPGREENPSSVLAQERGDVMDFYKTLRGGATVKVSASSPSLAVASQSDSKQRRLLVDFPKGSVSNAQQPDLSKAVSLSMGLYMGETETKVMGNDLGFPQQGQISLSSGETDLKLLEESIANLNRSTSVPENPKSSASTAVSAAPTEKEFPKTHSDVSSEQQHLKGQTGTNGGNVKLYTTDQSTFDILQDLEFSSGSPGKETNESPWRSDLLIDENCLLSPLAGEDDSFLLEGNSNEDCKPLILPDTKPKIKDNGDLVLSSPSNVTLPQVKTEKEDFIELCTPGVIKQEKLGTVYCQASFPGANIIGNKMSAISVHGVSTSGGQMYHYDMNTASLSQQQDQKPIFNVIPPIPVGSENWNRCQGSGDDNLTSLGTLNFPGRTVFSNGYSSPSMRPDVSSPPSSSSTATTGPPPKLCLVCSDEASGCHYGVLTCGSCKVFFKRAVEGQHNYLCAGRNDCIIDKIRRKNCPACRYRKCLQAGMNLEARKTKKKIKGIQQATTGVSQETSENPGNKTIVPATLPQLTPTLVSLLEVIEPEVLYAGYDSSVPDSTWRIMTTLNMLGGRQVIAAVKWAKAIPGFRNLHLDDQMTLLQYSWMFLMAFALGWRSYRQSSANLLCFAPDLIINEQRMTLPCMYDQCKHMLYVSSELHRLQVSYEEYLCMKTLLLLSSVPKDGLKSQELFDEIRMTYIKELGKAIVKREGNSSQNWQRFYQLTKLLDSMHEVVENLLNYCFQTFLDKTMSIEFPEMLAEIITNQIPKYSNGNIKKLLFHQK

[12] = biological target: Glucocorticoid receptor (Homo sapiens) (UniProt P04150); assay: GR-EFC Redistribution (AID 451; calls by dose curve; also: potency is read from the fitted curve at half-maximal effect); conditions: CHO-K1 GR-EFC translocation, beta-gal luminescence, 2 h
Method in brief: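 Translocation of GR-ED fusion to nuclear EA restores b-gal, read by luminescence after 1 h room-temperature detection. Engineered CHO-K1 biosensor cells, 1,000/well, exposed 2 h at 37 C to titrations up to 46 uM final.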

[13] = biological target: Mitogen-activated protein kinase 10 (Mus musculus) (UniProt Q61831); assay: JNK3 AlphaScreen Assay (AID 530; active = well fitted curve in either direction with a large enough effect, not every such curve was filed as active); conditions: JNK3 lysate, c-Jun phosphorylation; series mostly up to 57.1 µM
Method in brief: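 Kinase buffer: 20 mM Tris-HCl pH 7.6, 10 mM MgCl2, 1 mM DTT, 0.1 mM Na3VO4, 0.01% Tween-20; ATP 10 uM. Substrate biotin-GST-cJun(1-79), enzyme from activated HepG2 lysates. Detection by Ser73 phospho-antibody AlphaScreen.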

[14] = biological target: Cytochrome P450 3A4 (Homo sapiens) (UniProt P08684); assay: qHTS Assay for Inhibitors and Substrates of Cytochrome P450 3A4 (AID 884); conditions: recombinant CYP3A4, Luciferin-PPXE luminescence; series mostly up to 57.1 µM; also: nearly all actives have a fitted effect of over 50% in size; also: potency is read from the fitted curve at half-maximal effect
Chain of Cytochrome P450 3A4 (Homo sapiens) (P08684 whole entry, looked up): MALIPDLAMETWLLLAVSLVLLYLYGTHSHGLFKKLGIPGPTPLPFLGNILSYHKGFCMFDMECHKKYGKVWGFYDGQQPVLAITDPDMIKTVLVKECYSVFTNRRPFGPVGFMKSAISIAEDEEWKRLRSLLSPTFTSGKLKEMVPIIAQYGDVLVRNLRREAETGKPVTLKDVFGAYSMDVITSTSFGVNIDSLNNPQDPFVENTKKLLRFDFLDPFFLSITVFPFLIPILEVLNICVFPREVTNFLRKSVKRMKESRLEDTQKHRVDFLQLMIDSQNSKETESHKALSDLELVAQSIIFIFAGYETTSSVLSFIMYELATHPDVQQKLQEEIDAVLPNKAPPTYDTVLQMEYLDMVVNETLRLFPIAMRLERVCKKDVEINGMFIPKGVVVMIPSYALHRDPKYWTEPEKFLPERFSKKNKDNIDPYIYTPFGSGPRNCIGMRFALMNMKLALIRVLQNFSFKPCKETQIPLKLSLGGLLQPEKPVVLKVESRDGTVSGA
Method in brief: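 Luminescent readout of luciferin produced by CYP3A4 (20 nM) dealkylation of Luciferin-PPXE, 25 uM (its KM). NADPH-driven reaction ran 60 min at RT after 10 min compound preincubation; data scaled to 57 uM ketoconazole as 100% inhibition.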

[15] = biological target: Cytochrome P450 2D6 (Homo sapiens) (UniProt P10635); assay: qHTS Assay for Inhibitors and Substrates of Cytochrome P450 2D6 (AID 891); conditions: recombinant CYP2D6, luciferin-ME EGE luminescence; series mostly up to 57.1 µM; also: nearly all actives have a fitted effect of over 60% in size; also: potency is read from the fitted curve at half-maximal effect
Method in brief: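 Luminescent read-out of luciferin formed by 5 nM human CYP2D6 demethylating 30 uM Luciferin-ME EGE (Km level) over 60 min at room temperature after NADPH regeneration addition. Data normalized to full inhibition by 1.43 uM quinidine.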

[16] = biological target: Cytochrome P450 3A4 (Homo sapiens) (UniProt P08684); assay: qHTS Assay for Activators of Cytochrome P450 3A4 (AID 885); conditions: recombinant CYP3A4, Luciferin-PPXE luminescence, 60 min; series mostly up to 57.1 µM; also: nearly all actives have a fitted effect of over 65% in size; also: potency is read from the fitted curve at half-maximal effect
Method in brief: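 Using 20nM recombinant human CYP3A4 in potassium phosphate (200mM), substrate Luciferin-PPXE at 25uM, luminescent luciferin detection followed a 60-min RT NADPH reaction; data scaled to 57 uM ketoconazole.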

[17] = biological target: 3',5'-cyclic-AMP phosphodiesterase 4B (Homo sapiens) (UniProt Q07343); assay: qHTS Assay for Inhibitors of PDE-IV (AID 607; active = well fitted activation curve with a large enough effect in the main read-out, with a control signal flat, not every such curve was filed as active; also: % of control where 0% means no effect); conditions: HEK293 ACTOne CNG channel cells, membrane potential fluorescence; series mostly up to 22.9 µM
Chain of 3',5'-cyclic-AMP phosphodiesterase 4B (Homo sapiens) (Q07343 whole entry, looked up): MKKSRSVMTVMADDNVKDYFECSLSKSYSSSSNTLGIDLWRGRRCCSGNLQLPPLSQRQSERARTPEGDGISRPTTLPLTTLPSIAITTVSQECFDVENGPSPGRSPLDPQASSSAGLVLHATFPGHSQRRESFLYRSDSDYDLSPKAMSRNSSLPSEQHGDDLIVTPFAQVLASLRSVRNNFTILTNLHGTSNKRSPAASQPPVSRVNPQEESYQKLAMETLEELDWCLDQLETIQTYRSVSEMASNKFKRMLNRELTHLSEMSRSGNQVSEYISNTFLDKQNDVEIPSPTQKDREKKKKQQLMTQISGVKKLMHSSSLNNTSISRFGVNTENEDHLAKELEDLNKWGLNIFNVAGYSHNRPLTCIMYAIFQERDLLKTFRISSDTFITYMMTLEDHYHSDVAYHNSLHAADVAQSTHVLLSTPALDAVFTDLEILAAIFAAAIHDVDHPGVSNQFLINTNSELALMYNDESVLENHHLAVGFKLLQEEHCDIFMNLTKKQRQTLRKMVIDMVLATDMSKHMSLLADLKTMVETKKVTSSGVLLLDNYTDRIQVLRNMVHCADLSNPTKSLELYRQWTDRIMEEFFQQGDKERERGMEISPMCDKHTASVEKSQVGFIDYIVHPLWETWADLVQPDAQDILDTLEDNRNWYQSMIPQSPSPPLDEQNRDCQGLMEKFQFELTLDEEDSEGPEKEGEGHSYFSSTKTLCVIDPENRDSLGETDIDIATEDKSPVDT
Method in brief: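 Live HEK293 cells with a modified cyclic nucleotide-gated (CNG) channel report intracellular cAMP via membrane-potential dye fluorescence (ex 535/em 590 nm). Endogenous PDE-IV was targeted. Compounds were tested at up to 22.9 uM final; RO 20-1724 100 uM served as control.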

[18] = measured here: cell count channel max response
[19] = measured here: lipid channel max response

SMILES: C[C@]12CC[C@H](O)CC1=CCC1C2CC[C@]2(C)C(=O)CC[C@@H]12 (stereo partly specified)
- activity change, negative = inhibition ([1]; at 57.5 µM (top of the series)): 0.778% (inactive)
- max response [1, 18]: -17.2%
- max response [1, 19]: -14.9%
- Potency [2]: inactive
- Potency [3]: inactive
- Potency [4]: inactive
- activity, negative = inhibition ([5]; at 28.7 µM (top of the series), parasite line A): 7.06% (inactive)
- activity, negative = inhibition ([5]; at 28.7 µM (top of the series), parasite line B): 19% (inactive)
- Potency (C2A): inactive
- Potency (CP185): inactive
- Potency (FAB9): inactive

SMILES: C[C@H](CCC(=O)O)[C@H]1CC[C@@H]2[C@H]3CC[C@H]4C[C@@H](O)CC[C@@]4(C)[C@H]3CC[C@]21C
- activity change, negative = inhibition ([1]; at 25.7 µM (top of the series)): 2.39% (inactive)
- max response [1, 18]: -11.2%
- max response [1, 19]: -8.48%

SMILES: C[C@@H](C(=O)O)c1ccc(-c2ccccc2)c(F)c1
- activity change, negative = inhibition ([1]; at 25.7 µM (top of the series)): 2.45% (inactive)
- max response [1, 18]: 2.3%
- max response [1, 19]: 1.21%

SMILES: Clc1ccccc1-c1cncnc1NCCc1cnc[nH]1
- Potency [6]: > 11.4 µM (inactive)
- outcome [7]: inactive
- Potency [8]: 1.58 µM (active)
- activity change, negative = inhibition ([9]; at 7.69 µM (top of the series)): -21.6% (inactive)
- outcome [10]: inactive
- Potency [11]: > 46 µM (inactive)
- Potency [12]: > 46 µM (inactive)
- outcome [13]: inactive
- Potency [14]: 0.501 µM (active)
- Potency [15]: 3.98 µM (active)
- Potency [3]: inactive

SMILES: CC(CCC(=O)O)C1CCC2C3C(=O)CC4CC(=O)CC[C@@]4(C)C3CC(=O)[C@]12C (stereo partly specified)
- activity change, negative = inhibition ([1]; at 57.5 µM (top of the series)): 1.06% (inactive)
- max response [1, 18]: 16%
- max response [1, 19]: 21.9%

SMILES: O=C1c2ccccc2-c2cccc3cccc1c23
- Potency [16]: inactive
- activity change, negative = inhibition ([1]; at 57.5 µM (top of the series)): 15.9% (inactive)
- max response [1, 18]: 9.47%
- max response [1, 19]: 28.5%
- Potency [3]: inactive

SMILES: COc1cc2c(cc1-c1cc3cc4ccoc4cc3oc1=O)OCO2
- Potency [14]: 0.398 µM (active)
- Potency [16]: inactive
- activity change, negative = inhibition ([1]; at 57.5 µM (top of the series)): 16.5% (inactive)
- max response [1, 18]: 6.63%
- max response [1, 19]: 25.9%
- Potency [3]: 50.1 µM (active)

SMILES: c1ccc(N2CC3(CCNCC3)C2)cc1
- Potency [6]: > 11.4 µM (inactive)
- outcome [7]: inactive
- Potency [8]: inactive
- activity change, negative = inhibition ([9]; at 7.69 µM (top of the series)): -5.86% (inactive)
- outcome [10]: inactive
- Potency [12]: > 46 µM (inactive)
- outcome [13]: inactive
- activity change, negative = inhibition ([1]; at 57.5 µM (top of the series)): 3.32% (inactive)
- max response [1, 18]: 11.6%
- max response [1, 19]: 20.7%

SMILES: CCNC[C@H](O)c1cccc(O)c1
- outcome [7]: inactive
- Potency [8]: inactive
- activity change, negative = inhibition ([9]; at 17.2 µM (top of the series)): -13.2% (inactive)
- outcome [10]: inactive
- Potency [11]: > 20.6 µM (inactive)
- Potency [12]: > 20.6 µM (inactive)
- outcome [13]: inactive
- Potency [17]: inactive
- activity change, negative = inhibition ([1]; at 25.7 µM (top of the series)): -1.26% (inactive)
- max response [1, 18]: -11.3%
- max response [1, 19]: -12.3%
- Potency [2]: inactive
- Potency [4]: inactive
- activity, negative = inhibition ([5]; at 12.8 µM (top of the series), parasite line A): -4.47% (inactive)
- activity, negative = inhibition ([5]; at 12.8 µM (top of the series), parasite line B): 2.63% (inactive)
- Potency (C2A): inactive
- Potency (CP185): inactive
- Potency (FAB9): inactive

SMILES: CCOCN(C(=O)CCl)c1c(C)cccc1CC
- outcome [13]: inactive
- Potency [14]: inactive
- Potency [16]: 15.8 µM (active)
- activity change, negative = inhibition ([1]; at 57.5 µM (top of the series)): 0.371% (inactive)
- max response [1, 18]: -6.11%
- max response [1, 19]: -5.22%
- Potency [3]: inactive

SMILES: COc1ccc2c(c1O)-c1c(OC)c(OC)cc3c1[C@H](C2)N(C)CC3
- outcome [7]: inactive
- Potency [8]: 10 µM (active)
- activity change, negative = inhibition ([9]; at 17.2 µM (top of the series)): -3.12% (inactive)
- outcome [10]: inactive
- Potency [11]: > 20.6 µM (inactive) and > 46 µM (inactive)
- Potency [12]: > 20.6 µM (inactive) and > 46 µM (inactive)
- outcome [13]: inactive
- Potency [17]: inactive
- Potency [16]: inactive
- Potency [15]: inactive
- activity change, negative = inhibition ([1]; at 25.7 µM (top of the series)): 2.04% (inactive)
- max response [1, 18]: 5.35%
- max response [1, 19]: 2.2%
- Potency [3]: inactive
